For part of these data: Entries with a potency or affinity are not part of this list. Activity calls are given as the source filed them.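 How the source made its calls, unless noted: active means calcium signal ratio cut to more than 3 SD under the fully stimulated control mean yet still positive, in both repeats and the primary screen; inactive means the rest.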
Legend:
[1] = tested on: TRPC4 beta (transient receptor potential cation channel C4), mouse; assay: activators of mouse TRPC4 channel, confirmation, cell-based, Fluo4 calcium, HEK293 TRPC4beta/mu-opioid, duplicates, 10 µM (AID 2426;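 active means fluorescence ratio normalized to control raised more than 50% in primary screen plus both repeat runs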); conditions: Fluo4 calcium fluorescence, at 10 µM; active compounds read high
[2] = tested on: transient receptor potential cation channel C4 beta (TRPC4), mouse; assay: activators of mouse TRPC4 channel, confirmation, cell-based, second round, Fluo4, HEK293 TRPC4beta/mu-opioid, 1 µM (AID 2461;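 active means primary screen active and over 50% activation in each of two duplicate runs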); conditions: Fluo4 calcium fluorescence, at 1 µM; active compounds read high
[3] = tested on: TRPC4 (transient receptor potential cation channel C4 beta), mouse; assay: positive allosteric modulators of mouse TRPC4, confirmation, cell-based, second round, Fluo-4, HEK293 TRPC4beta/mu-opioid, 1 µM (AID 2554;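 active means primary screen hit whose fluorescence ratio, in both repeats, exceeds the weak agonist control mean by 3 SD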); conditions: DAMGO EC20, Fluo-4 calcium flux, at 1 µM; active compounds read high
[4] = tested on: TRPC4 beta (transient receptor potential cation channel C4), mouse; assay: positive allosteric modulators of mouse TRPC4, confirmation, cell-based, Fluo-4, HEK293 TRPC4beta/mu-opioid (AID 2555;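 active means primary screen hit whose calcium fluorescence ratio, in both repeats, exceeds the weak agonist control mean by 3 SD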); conditions: DAMGO EC20, Fluo-4 calcium flux, at 10 µM; active compounds read high
[5] = biological target: Short transient receptor potential channel 4 (Mus musculus) (UniProt Q9QUQ5); assay: inhibitors of mouse TRPC4 channel, confirmation, cell-based, Fluo4, HEK293 TRPC4beta/mu-opioid (AID 2636;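 active means calcium signal cut by more than 3 SD below the full-agonist control yet still positive, in both repeats and the earlier primary screen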); conditions: DAMGO, Fluo4 calcium flux, at 10 µM; active compounds read high
Sequence of Short transient receptor potential channel 4 (Mus musculus) (Q9QUQ5 whole entry, looked up): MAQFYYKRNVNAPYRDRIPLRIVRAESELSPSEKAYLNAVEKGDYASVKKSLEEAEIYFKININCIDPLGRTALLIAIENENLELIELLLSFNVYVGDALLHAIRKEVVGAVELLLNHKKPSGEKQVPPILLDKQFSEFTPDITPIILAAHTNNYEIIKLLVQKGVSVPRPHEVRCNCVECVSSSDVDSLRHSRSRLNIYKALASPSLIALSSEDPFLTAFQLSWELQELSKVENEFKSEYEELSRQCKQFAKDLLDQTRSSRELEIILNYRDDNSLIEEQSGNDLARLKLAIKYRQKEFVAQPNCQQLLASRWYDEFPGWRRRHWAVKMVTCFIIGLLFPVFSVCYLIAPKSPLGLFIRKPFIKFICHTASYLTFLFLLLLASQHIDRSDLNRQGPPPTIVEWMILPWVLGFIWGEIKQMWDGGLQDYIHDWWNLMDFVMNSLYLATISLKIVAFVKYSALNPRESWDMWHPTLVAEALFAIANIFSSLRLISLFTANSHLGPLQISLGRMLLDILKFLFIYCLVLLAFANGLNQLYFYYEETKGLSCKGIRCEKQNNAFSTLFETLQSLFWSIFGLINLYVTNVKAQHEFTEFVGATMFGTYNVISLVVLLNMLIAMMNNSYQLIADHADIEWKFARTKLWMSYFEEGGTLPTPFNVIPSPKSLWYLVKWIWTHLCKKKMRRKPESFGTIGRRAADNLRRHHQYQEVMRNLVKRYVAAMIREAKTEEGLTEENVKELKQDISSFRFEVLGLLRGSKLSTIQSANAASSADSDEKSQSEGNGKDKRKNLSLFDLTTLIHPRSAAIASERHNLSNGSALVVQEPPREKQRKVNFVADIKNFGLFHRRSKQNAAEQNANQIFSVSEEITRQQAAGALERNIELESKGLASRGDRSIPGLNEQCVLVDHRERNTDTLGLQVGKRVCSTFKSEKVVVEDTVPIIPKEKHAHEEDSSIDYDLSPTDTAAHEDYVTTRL

[6] = biological target: Short transient receptor potential channel 4 (Mus musculus) (UniProt Q9QUQ5); assay: inhibitors of mouse TRPC4 channel, confirmation, cell-based, second round, Fluo4, HEK293 TRPC4beta/mu-opioid, 1 µM (AID 2637); conditions: Fluo4 calcium flux, DAMGO, at 1 µM; active compounds read high
[7] = biological target: Short transient receptor potential channel 4 (Mus musculus) (UniProt Q9QUQ5); assay: mouse TRPC4 channel activators, dose response, cell-based, HEK293 TRPC4/mu-opioid, Fluo-4 calcium (AID 434937;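 active means primary screen activator hit with a dose response curve and TRPC4 channel activation at any tested dose; inactive means no activation, no dose response, or not a primary hit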)
[8] = biological target: Short transient receptor potential channel 4 (Mus musculus) (UniProt Q9QUQ5); assay: TRPC4 positive allosteric modulators, dose response, cell-based, HEK293 TRPC4/mu-opioid, Fluo-4 calcium, EC20 DAMGO (AID 434941;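 active means earlier screen potentiator hit that boosts the TRPC4 ion channel at some dose, with a dose response; inactive means no potentiation, no dose response, or not a prior hit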;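 further: calcium entry triggered by an EC20 dose of DAMGO at the co-expressed mu-opioid receptor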)
[9] = biological target: Short transient receptor potential channel 4 (Mus musculus) (UniProt Q9QUQ5); assay: mouse TRPC4 channel inhibitors, dose response, cell-based, HEK293 TRPC4/mu-opioid, Fluo-4 calcium (AID 434942;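 active means primary screen inhibitor hit that blocks the TRPC4 channel at some tested dose, yielding a dose curve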)
[10] = biological target: Short transient receptor potential channel 6 (Mus musculus) (UniProt Q61143); assay: inhibition of mouse TRPC6 channel, confirmation, selectivity assay for TRPC4 inhibitor project, cell-based, HEK293, membrane potential dye, duplicate (AID 434948;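 active means active in primary screen and both duplicates, each dropping signal beyond three positive-control SD with fluorescence still positive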); conditions: HEK293 TRPC6, membrane potential dye fluorescence, at 10 µM, stimulated with maximal-effect acetylcholine; active compounds read high
Sequence of Short transient receptor potential channel 6 (Mus musculus) (Q61143 whole entry, looked up): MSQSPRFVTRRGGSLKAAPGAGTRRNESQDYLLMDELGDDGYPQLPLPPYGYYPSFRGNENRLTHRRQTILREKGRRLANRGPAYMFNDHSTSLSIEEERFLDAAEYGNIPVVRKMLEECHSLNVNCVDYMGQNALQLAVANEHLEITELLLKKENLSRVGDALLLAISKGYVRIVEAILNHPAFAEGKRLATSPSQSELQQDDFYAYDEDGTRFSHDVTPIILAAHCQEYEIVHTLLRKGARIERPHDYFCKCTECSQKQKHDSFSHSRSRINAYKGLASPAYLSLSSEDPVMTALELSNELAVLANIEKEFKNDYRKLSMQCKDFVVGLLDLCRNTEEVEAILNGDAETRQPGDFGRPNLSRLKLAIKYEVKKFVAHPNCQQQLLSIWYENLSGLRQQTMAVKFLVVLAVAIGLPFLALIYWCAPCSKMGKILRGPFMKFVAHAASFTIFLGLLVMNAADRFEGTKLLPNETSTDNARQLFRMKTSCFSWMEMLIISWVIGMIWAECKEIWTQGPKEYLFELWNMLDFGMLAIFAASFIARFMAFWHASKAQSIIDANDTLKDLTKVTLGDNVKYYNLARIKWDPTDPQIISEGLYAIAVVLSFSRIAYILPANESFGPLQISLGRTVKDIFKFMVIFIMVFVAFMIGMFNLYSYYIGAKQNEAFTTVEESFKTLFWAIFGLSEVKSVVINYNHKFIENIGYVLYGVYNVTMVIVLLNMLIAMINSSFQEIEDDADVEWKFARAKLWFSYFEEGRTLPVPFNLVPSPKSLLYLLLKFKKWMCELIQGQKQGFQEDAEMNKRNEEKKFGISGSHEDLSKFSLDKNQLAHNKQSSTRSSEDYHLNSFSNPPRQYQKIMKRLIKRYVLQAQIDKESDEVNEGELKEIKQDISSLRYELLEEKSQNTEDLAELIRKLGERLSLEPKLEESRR

[11] = biological target: Short transient receptor potential channel 6 (Mus musculus) (UniProt Q61143); assay: activation of mouse TRPC6 channel, confirmation, selectivity assay for TRPC4 activator project, cell-based, HEK293, membrane potential dye, duplicate (AID 434950;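 active means membrane potential signal rise above negative control mean plus 3 SD in both duplicates, also active in the earlier TRPC4 screen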); conditions: HEK293 TRPC6, membrane potential fluorescence, at 10 µM; active compounds read high
[12] = biological target: Short transient receptor potential channel 6 (Mus musculus) (UniProt Q61143); assay: TRPC6 potentiation by TRPC4 potentiator hits, confirmation, selectivity assay for TRPC4 potentiator project, HEK293 cells, membrane potential dye, duplicate (AID 434952;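 active means compound raising the membrane signal above positive-control mean plus 3 SD in both repeats, and a primary screen hit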); conditions: HEK293 TRPC6, membrane potential dye fluorescence, at 10 µM, maximal acetylcholine added after compound; active compounds read high
[13] = biological target: Short transient receptor potential channel 4 (Mus musculus) (UniProt Q9QUQ5); assay: calcium flux activators in TRPC4/5HT1a cells, counter-screen for TRPC4 activator project, cell-based, second counter screen, HEK293 TRPC4/5HT1a, Fluo-4 (AID 434977;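 active means calcium signal rise above buffer-control mean plus 5 SD in both duplicates, and also a hit in the primary screen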); conditions: Fluo-4 calcium flux, at 10 µM; active compounds read high
[14] = calcium flux inhibitors in TRPC4/5HT1a cells, confirmation, counter-screen for TRPC4 inhibitor project, cell-based, second counter screen, HEK293 TRPC4/5HT1a, Fluo-4 (AID 434978;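 active means primary screen active whose calcium signal fell more than 3 SD beyond the full-serotonin control mean in both duplicate plates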;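 further: serotonin given first at submaximal then at maximal dose after compound preincubation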); conditions: Fluo-4 calcium flux, at 10 µM, serotonin added to trigger calcium flux; active compounds read high
[15] = tested on: TRPC4 (mouse), co-expressed with 5HT1a in HEK293; assay: calcium flux potentiators in TRPC4/5HT1a cells, confirmation, counter-screen for TRPC4 potentiator project, cell-based, second counter screen, HEK293 TRPC4/5HT1a, Fluo-4 (AID 434979;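 active means signal rise over 3 SD above mean of control wells given weak agonist, in both repeats and first screen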); conditions: Fluo-4 calcium flux, at 10 µM, serotonin added at its EC20 dose; active compounds read high
[16] = calcium flux activation in mu-opioid HEK293 cells, confirmation, counter-screen for TRPC4 activator project, cell-based, HEK293 mu-opioid receptor line (AID 449723;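 active means hit in primary screen, with calcium signal over 5 SD above buffer well mean in both duplicates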;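 further: counter screen cells carry the mu-opioid receptor alone and lack TRPC4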); conditions: Fluo-4 calcium fluorescence, at 10 µM; active compounds read high
[17] = calcium flux enhancement in mu-opioid HEK293 cells, confirmation, counter-screen for TRPC4 allosteric potentiator project, cell-based, HEK293 mu-opioid receptor line (AID 449724;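 active means calcium signal rise more than 3 SD above the low-dose agonist control mean, in both duplicate plates and the primary screen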); conditions: Fluo-4 calcium flux, at 10 µM, compound added before EC20 DAMGO stimulus; active compounds read high

Compound | outcome [1] | outcome [2] | potentiation [3] | potentiation [4] | outcome [5] | outcome [6] | outcome [7] | outcome [8] | outcome [9] | outcome [10] | outcome [11] | outcome [12] | outcome [13] | outcome [14] | outcome [15] | outcome [16] | outcome [17] | potentiation [15] | outcome [3] | outcome [4]
CCN(CCNC(=O)C1CCCN(c2ncnc3c2nc2n3CCCCC2)C1)Cc1ccccc1 (stereo not given) | inactive | inactive | 18% (active) | 10% (active) | inactive | inactive | inactive | inactive | inactive | inactive | inactive | inactive | inactive | inactive | inactive | inactive | inactive |  |  | 
CCN1CCCC1CNCc1ccc(Cl)cc1Cl (stereo not given) | inactive | inactive | 11% (active) | 8% (active) | inactive | inactive | inactive | inactive | inactive | inactive | inactive | inactive | inactive | inactive |  | inactive | inactive | 12.9% (active) |  | 
O=C(C1CC1)N1CCc2cc(S(=O)(=O)NC3CCN(Cc4ccccc4)CC3)ccc21 | inactive | inactive |  |  | inactive | inactive | inactive | inactive | inactive | inactive | inactive | inactive | inactive | inactive | inactive | inactive | inactive |  | inactive | inactive
CCOc1cc(O)c(-c2[nH]ncc2-c2nc(C)cs2)cc1CC | inactive | inactive |  | 21% (active) | inactive | inactive | inactive | inactive | inactive | inactive | inactive | inactive | inactive | inactive |  | inactive | inactive | 20% (active) | inactive | 
Cc1cccn2c(=O)c3cc(C(=O)N(C)C)n(C)c3nc12 | inactive | inactive |  | 29% (active) | inactive | inactive | inactive | inactive | inactive | inactive | inactive | inactive | inactive | inactive |  | inactive | inactive | 37.3% (active) | inactive | 
CCOC(=O)c1c(NC(NC(C)=O)C(Cl)(Cl)Cl)sc2c1CCCC2 (stereo not given) | inactive | inactive |  |  | inactive | inactive | inactive | inactive | inactive | inactive | inactive | inactive | inactive | inactive |  | inactive | inactive | 7.17% (active) | inactive | inactive
CCc1c(C)nc2ccc(Br)cc2c1SCCC#N | inactive | inactive |  |  | inactive | inactive | inactive | inactive | inactive | inactive | inactive | inactive | inactive | inactive | inactive | inactive | inactive |  | inactive | inactive
CCCCn1c(N)c(N(CCOC)C(=O)c2ccc(-c3ccc(C(C)=O)cc3)o2)c(=O)[nH]c1=O | inactive | inactive |  |  | inactive | inactive | inactive | inactive | inactive | inactive | inactive | inactive | inactive | inactive | inactive | inactive | inactive |  | inactive | inactive
CCCCN(C(=O)c1cccc2c(=O)c(C)c(-c3ccccc3)oc12)c1ccccc1 | inactive | inactive |  | 15% (active) | inactive | inactive | inactive | inactive | inactive | inactive | inactive | inactive | inactive | inactive |  | inactive | inactive | 12.4% (active) | inactive | 
CCN(CC)CCN(Cc1cc2cc3c(cc2[nH]c1=O)OCCO3)C(=O)NC1CCCCC1 | inactive | inactive |  |  | inactive | inactive | inactive | inactive | inactive | inactive | inactive | inactive | inactive | inactive | inactive | inactive | inactive |  | inactive | inactive
CCCN1Cc2cccc(C(=O)N3CCN(c4cc(Cl)ccc4C)CC3)c2C1=O | inactive | inactive |  | 81% (active) | inactive | inactive | inactive | inactive | inactive | inactive | inactive | inactive | inactive | inactive |  | inactive | inactive | 49.8% (active) | inactive | 
CCOC(=O)C(=NC1CCS(=O)(=O)C1)NNc1ccccc1Cl (stereo not given) | inactive | inactive |  | 85% (active) | inactive | inactive | inactive | inactive | inactive | inactive | inactive | inactive | inactive | inactive |  | inactive | inactive | 64.7% (active) | inactive | 
CCOP(=O)(c1ccccc1)c1nc(-c2ccccc2Cl)oc1N1CCCCC1 (stereo not given) | inactive | inactive |  | 23% (active) | inactive | inactive | inactive | inactive | inactive | inactive | inactive | inactive | inactive | inactive |  | inactive | inactive | 30.9% (active) | inactive | 
CC(Oc1ccc(Cl)cc1Cl)C(=O)N(C)c1ccccc1 (stereo not given) | inactive | inactive |  |  | inactive | inactive | inactive | inactive | inactive | inactive | inactive | inactive | inactive | inactive | inactive | inactive | inactive |  | inactive | inactive
COc1ccc(-c2cc(C(=O)N3CC(C)CC(C)C3)c3ccccc3n2)cc1 (stereo not given) | inactive | inactive |  |  | inactive | inactive | inactive | inactive | inactive | inactive | inactive | inactive | inactive | inactive | inactive | inactive | inactive |  | inactive | inactive
